Test results: PubChem BioAssay (Tox21)
Records with an inconclusive call do not appear. Entries that show only a call come without a potency. Active and inactive are the calls of the source. Unless noted, the call rests on the fitted dose curve; in most records, active means well fitted curve in the direction sought with a large enough effect in the repeat runs; inconclusive means weak or mixed curves; inactive means no such curve, though single readings can be large; an effect the other way counts as inactive or inconclusive.

Assays:
[1] = qHTS assay to identify aromatase inhibitors - cell viability counter screen (AID 743084);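 further: cells stimulated with testosterone during compound exposure; nearly all actives have a fitted effect of over 55% in size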
[2] = biological target: Aryl hydrocarbon receptor (Homo sapiens) (UniProt P35869); assay: qHTS assay to identify small molecule that activate the aryl hydrocarbon receptor (AhR) signaling pathway (AID 743085); further: nearly all actives have a fitted effect of over 15% in size; further: potency means the concentration at half of the fitted maximal effect;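 on activation: HG2L7.5c1 human HepG2 liver cells with stably integrated DRE-driven firefly reporter; series mostly up to about 70 µM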
How it was run: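 Compounds were tested in HepG2 hepatocellular carcinoma cells harbouring a stably integrated luciferase gene under control of 20 DREs. Increased reporter signal after 24 h treatment at 37C was taken as AhR activation.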

[3] = qHTS assay to identify small molecule that activate the aryl hydrocarbon receptor (AhR) signaling pathway - cell viability counter screen (AID 743086);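 further: HepG2 liver cells carrying the AhR DRE luciferase reporter; series mostly up to about 70 µM; nearly all actives have a fitted effect of over 45% in size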
How it was run: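 Cytotoxicity counter screen: CellTiter-Fluor signal (30 min, 37 C) in 4000 HepG2 cells/well carrying the DRE-luciferase reporter, following 24 h compound exposure at 37 C.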

[4] = biological target: Peroxisome proliferator-activated receptor gamma (Homo sapiens) (UniProt P37231); assay: qHTS assay to identify small molecule agonists of the peroxisome proliferator-activated receptor gamma (PPARg) signaling pathway (AID 743094; active means well fitted activation curve with a large enough effect in the signal ratio in the repeat runs, not every such curve was filed as active; the % refers to the signal ratio)
How it was run: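 Beta-lactamase FRET fluorescence was the read-out after a 1 h room-temperature substrate step, following 17 h compound treatment at 37C of HEK293H cells expressing a UAS-driven bla reporter responsive to PPARg.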

[5] = qHTS assay to identify small molecule antagonists of the peroxisome proliferator-activated receptor gamma (PPARg) signaling pathway - cell viability counter screen (AID 743194); conditions: Potency: co-treated with 50 nM rosiglitazone; further: nearly all actives have a fitted effect of over 55% in size
How it was run: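 Viability was measured as CellTiter-Glo luminescence in GeneBLAzer PPARg UAS-bla HEK293H cells. These cells had been exposed 17 h at 37 C to compounds together with rosiglitazone at 50 nM final, with the beta-lactamase readout taken in the same wells.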

[6] = qHTS assay for small molecule activators of the heat shock response signaling pathway - cell viability counter screen (AID 743209); further: nearly all actives have a fitted effect of over 50% in size
How it was run: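 Luminescence from CellTiter-Glo, added after the beta-lactamase FRET read, gave the viability signal. Cells were HSE-bla HeLa treated with DMSO-dissolved compounds for 5 h at 37 C following overnight plating.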

[7] = qHTS assay for small molecule activators of the heat shock response signaling pathway (AID 743210; active means well fitted activation curve with a large enough effect in the signal ratio in the repeat runs, with a control signal flat, not every such curve was filed as active; the % refers to the signal ratio;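 further: HeLa cells with beta-lactamase reporter driven by heat shock elements; series mostly up to about 63 µM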)
How it was run: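 In HSE-bla HeLa cells, 5 h compound incubation (37 C) precedes addition of LiveBLAzer B/G substrate; after 2.5 h at room temperature, fluorescence intensity indicates reporter induction.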

[8] = qHTS assay to identify small molecule agonists of the peroxisome proliferator-activated receptor delta (PPARd) signaling pathway - cell viability counter screen (AID 743211); further: nearly all actives have a fitted effect of over 55% in size
How it was run: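 Counter screen for cytotoxicity run in parallel with the PPARd reporter screen. Beta-lactamase reporter HEK293H cells exposed to compounds 17 h; ATP-based CellTiter-Glo luminescence quantified viability.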

[9] = biological target: Peroxisome proliferator-activated receptor delta (Homo sapiens) (UniProt Q03181); assay: qHTS assay to identify small molecule agonists of the peroxisome proliferator-activated receptor delta (PPARd) signaling pathway (AID 743212; calls by dose curve)
How it was run: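 HEK293H UAS-bla reporter cells, human PPARd system; compounds delivered in DMSO after 5 h plating, then at 37 C. Beta-lactamase FRET read, 2 h RT substrate step.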

[10] = biological target: Peroxisome proliferator-activated receptor delta (Homo sapiens) (UniProt Q03181); assay: qHTS assay to identify small molecule antagonists of the peroxisome proliferator-activated receptor delta (PPARd) signaling pathway (AID 743215; active means well fitted inhibition curve with a large enough effect in the signal ratio in the repeat runs, not every such curve was filed as active; the % refers to the signal ratio;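 further: cells stimulated with agonist L165041 at 300 nM final during compound exposure; series mostly up to about 62 µM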)
How it was run: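 Read-out is beta-lactamase FRET fluorescence, measured 2 h after substrate addition at room temperature. Beforehand, UAS-bla HEK293H cells carrying the PPARd reporter were exposed to compounds with L165041 at 300 nM final for 17 h at 37 C.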

[11] = qHTS assay to identify small molecule agonists of the farnesoid-X-receptor (FXR) signaling pathway - cell viability counter screen (AID 743218); further: nearly all actives have a fitted effect of over 45% in size
How it was run: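 HEK 293T FXR-bla cells; 5 h pre-incubation, 16 h compound exposure at 37 C; LiveBLAzer substrate 2 h RT, then CellTiter-Glo 30 min RT, luminescence.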

[12] = qHTS assay to identify small molecule antagonists of the farnesoid-X-receptor (FXR) signaling pathway - cell viability counter screen (AID 743221; active means well fitted cell-killing curve with a large enough effect in the repeat runs, not every such curve was filed as active; further: nearly all actives have a fitted effect of over 50% in size)
How it was run: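 Multiplexed counter screen: viability of FXR-bla HEK 293T cells under agonist stimulation by chenodeoxycholic acid (50 uM, final) and test compound for 16 h at 37 C, measured by CellTiter-Glo luminescence in the reporter wells.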

[13] = biological target: Vitamin D3 receptor (Homo sapiens) (UniProt P11473); assay: qHTS assay to identify small molecule agonists of the vitamin D receptor (VDR) signaling pathway (AID 743222; calls by dose curve)
How it was run: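 VDR-bla cells, 2,000/well; 4 h preincubation 37C; cpd (DMSO) 16 h; LiveBLAzer B/G substrate 2 h RT; fluorescence intensity read.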

[14] = biological target: Vitamin D3 receptor (Homo sapiens) (UniProt P11473); assay: qHTS assay to identify small molecule antagonists of the vitamin D receptor (VDR) signaling pathway (AID 743223; active means well fitted inhibition curve with a large enough effect in the signal ratio in the repeat runs, not every such curve was filed as active; the % refers to the signal ratio)
How it was run: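 Cells carrying a VDR-driven beta-lactamase reporter (VDR-bla) were co-treated with compound and 3 nM final 1alpha,25-dihydroxyvitamin D3 for 16 h at 37C; reporter activity was measured as FRET substrate fluorescence after 2 h at room temperature.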

[15] = qHTS assay for small molecule agonists of the antioxidant response element (ARE) signaling pathway (AID 743202; active means well fitted activation curve with a large enough effect in the signal ratio in the repeat runs, not every such curve was filed as active; the % refers to the signal ratio; further: potency means the concentration at half of the fitted maximal effect)
How it was run: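 An ARE-responsive beta-lactamase gene stably integrated in HepG2 cells serves as reporter. After 5 h plating and 16 h compound incubation at 37 C, fluorescence of the B/G FRET substrate was measured.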

[16] = qHTS assay for small molecule agonists of the antioxidant response element (ARE) signaling pathway - cell viability counter screen (AID 743203; calls by dose curve; further: nearly all actives have a fitted effect of over 55% in size)
How it was run: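 HepG2 cells carrying ARE-driven beta-lactamase; 2,000 cells/well; 5 hrs plating; compound pinned from DMSO; 16 hrs 37C/5% CO2; CellTiter-Glo added; 30 min RT; luminescence.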

[17] = biological target: Bile acid receptor (Homo sapiens) (UniProt Q96RI1); assay: qHTS assay to identify small molecule antagonists of the farnesoid-X-receptor (FXR) signaling pathway (AID 743217; active means well fitted inhibition curve with a large enough effect in the signal ratio in the repeat runs, not every such curve was filed as active; the % refers to the signal ratio)
How it was run: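 HEK 293T FXR-UAS-bla, 5000 cells/well; compound + CDCA 50 uM final; 16 h, 37 °C; B/G FRET substrate 2 h RT; fluorescence.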

[18] = qHTS assay to identify small molecule antagonists of the peroxisome proliferator-activated receptor delta (PPARd) signaling pathway - cell viability counter screen (AID 743213); further: nearly all actives have a fitted effect of over 50% in size
How it was run: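 Same-well viability: cells pre-incubated 5 h, dosed with compound plus 300 nM L165041, kept 17 h at 37 C, FRET substrate 2 h RT, then CellTiter-Glo 30 min RT and luminescence.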

[19] = biological target: Peroxisome proliferator-activated receptor gamma (Homo sapiens) (UniProt P37231); assay: qHTS assay to identify small molecule antagonists of the peroxisome proliferator-activated receptor gamma (PPARg) signaling pathway (AID 743191; calls by dose curve; further: series mostly up to about 63 µM; nearly all actives have a fitted effect of over 30% in size)
How it was run: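 Beta-lactamase reporter under UAS control in HEK293H PPARg-bla cells; compound treatment 17 h at 37C. Read-out: fluorescence intensity after 1 h room-temperature incubation with LiveBLAzer B/G FRET substrate.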

[20] = biological target: Bile acid receptor (Homo sapiens) (UniProt Q96RI1); assay: qHTS assay to identify small molecule agonists of the farnesoid-X-receptor (FXR) signaling pathway (AID 743220; active means well fitted activation curve with a large enough effect in the signal ratio in the repeat runs, not every such curve was filed as active; the % refers to the signal ratio)
How it was run: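 Beta-lactamase reporter under UAS control in GeneBLAzer FXR HEK 293T cells (5000/well) measured with LiveBLAzer FRET substrate after 2 h at room temperature. Compound exposure lasted 16 h at 37C.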

Peroxisome proliferator-activated receptor gamma (Homo sapiens), sequence (P37231 whole entry, looked up): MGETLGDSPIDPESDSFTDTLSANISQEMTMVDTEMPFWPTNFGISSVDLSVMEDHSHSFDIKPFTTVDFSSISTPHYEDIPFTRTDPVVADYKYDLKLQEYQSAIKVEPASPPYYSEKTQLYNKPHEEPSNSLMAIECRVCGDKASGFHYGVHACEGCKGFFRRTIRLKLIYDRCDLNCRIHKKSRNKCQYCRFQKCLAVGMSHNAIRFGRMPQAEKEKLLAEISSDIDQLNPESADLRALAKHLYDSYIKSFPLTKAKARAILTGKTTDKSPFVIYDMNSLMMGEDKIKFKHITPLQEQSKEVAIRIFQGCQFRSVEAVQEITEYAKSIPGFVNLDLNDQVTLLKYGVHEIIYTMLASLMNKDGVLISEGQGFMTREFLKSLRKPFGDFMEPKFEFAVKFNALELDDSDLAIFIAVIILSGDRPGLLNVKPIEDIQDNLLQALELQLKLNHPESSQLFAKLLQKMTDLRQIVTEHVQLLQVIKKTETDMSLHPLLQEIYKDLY
Peroxisome proliferator-activated receptor delta (Homo sapiens), sequence (Q03181 whole entry, looked up): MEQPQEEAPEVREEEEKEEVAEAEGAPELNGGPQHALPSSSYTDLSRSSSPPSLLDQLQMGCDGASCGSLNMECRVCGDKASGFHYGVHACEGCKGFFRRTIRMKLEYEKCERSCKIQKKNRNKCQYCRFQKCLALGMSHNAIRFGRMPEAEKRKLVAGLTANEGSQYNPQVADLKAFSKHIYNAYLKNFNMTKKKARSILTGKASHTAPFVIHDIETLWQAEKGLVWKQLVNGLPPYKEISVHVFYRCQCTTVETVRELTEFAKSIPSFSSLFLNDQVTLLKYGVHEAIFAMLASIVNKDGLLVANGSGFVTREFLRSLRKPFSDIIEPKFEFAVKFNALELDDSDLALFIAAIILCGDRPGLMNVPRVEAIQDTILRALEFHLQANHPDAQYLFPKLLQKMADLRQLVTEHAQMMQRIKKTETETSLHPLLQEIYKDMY
Vitamin D3 receptor (Homo sapiens), sequence (P11473 whole entry, looked up): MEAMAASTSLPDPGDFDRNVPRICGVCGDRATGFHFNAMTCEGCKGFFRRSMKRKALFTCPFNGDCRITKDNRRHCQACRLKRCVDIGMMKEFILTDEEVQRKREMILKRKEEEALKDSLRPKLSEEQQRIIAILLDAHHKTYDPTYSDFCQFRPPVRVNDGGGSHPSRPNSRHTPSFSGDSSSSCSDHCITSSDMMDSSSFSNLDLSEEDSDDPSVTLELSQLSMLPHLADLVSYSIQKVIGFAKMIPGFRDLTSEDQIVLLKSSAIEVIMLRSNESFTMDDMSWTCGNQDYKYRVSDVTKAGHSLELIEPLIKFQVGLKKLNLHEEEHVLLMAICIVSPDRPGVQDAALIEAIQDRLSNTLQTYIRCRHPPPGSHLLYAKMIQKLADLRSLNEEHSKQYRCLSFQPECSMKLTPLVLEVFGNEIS
Bile acid receptor (Homo sapiens), sequence (Q96RI1 whole entry, looked up): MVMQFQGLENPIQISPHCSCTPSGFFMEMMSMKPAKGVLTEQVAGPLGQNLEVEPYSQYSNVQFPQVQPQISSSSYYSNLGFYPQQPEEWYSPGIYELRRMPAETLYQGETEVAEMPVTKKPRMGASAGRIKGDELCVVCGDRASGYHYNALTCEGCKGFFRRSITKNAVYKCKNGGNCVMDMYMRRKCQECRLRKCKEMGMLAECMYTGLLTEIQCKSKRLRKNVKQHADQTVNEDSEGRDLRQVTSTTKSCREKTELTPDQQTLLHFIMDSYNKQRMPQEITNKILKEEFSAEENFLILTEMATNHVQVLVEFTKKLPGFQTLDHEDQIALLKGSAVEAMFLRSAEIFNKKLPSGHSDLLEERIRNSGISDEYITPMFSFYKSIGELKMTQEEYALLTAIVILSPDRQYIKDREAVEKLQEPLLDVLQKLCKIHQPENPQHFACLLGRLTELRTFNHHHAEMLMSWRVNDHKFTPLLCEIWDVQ
Aryl hydrocarbon receptor (Homo sapiens), sequence (P35869 whole entry, looked up): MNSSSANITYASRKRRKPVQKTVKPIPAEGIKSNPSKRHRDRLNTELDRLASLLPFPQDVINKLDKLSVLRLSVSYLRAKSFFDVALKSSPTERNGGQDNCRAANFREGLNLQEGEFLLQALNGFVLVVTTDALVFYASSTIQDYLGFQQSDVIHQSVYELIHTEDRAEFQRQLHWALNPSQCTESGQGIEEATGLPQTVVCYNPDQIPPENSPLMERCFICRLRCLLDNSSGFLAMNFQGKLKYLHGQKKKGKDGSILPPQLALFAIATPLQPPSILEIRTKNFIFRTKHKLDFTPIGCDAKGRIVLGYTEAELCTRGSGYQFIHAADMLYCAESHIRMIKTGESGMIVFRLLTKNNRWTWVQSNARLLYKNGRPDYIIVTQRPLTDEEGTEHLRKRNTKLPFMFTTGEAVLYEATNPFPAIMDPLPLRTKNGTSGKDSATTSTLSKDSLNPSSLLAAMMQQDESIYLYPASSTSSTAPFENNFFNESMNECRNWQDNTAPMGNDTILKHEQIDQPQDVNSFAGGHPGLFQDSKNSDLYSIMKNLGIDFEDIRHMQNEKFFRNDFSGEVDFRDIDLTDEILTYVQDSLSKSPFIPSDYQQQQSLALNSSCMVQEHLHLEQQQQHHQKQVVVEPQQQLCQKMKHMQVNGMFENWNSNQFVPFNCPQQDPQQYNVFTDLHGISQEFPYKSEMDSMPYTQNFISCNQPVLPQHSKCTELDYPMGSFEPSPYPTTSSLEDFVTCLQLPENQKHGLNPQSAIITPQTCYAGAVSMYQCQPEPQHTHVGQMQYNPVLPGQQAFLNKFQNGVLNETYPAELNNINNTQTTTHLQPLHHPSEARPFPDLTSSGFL

| SMILES | Potency [1] | Potency [2] | Potency [3] | outcome [4] | Potency [5] | Potency [6] | Potency [7] | Potency [8] | outcome [9] | Potency [10] | Potency [11] | Potency [12] | outcome [13] | outcome [14] | Potency [15] | Potency [16] | outcome [17] | Potency [18] | Potency [19] | outcome [20] |
| --- | --- | --- | --- | --- | --- | --- | --- | --- | --- | --- | --- | --- | --- | --- | --- | --- | --- | --- | --- | --- |
| O=P(O)(O)CN(CP(=O)(O)O)CP(=O)(O)O | inactive | inactive | inactive | inactive | inactive | inactive | inactive | inactive | inactive | inactive | inactive | inactive | inactive | inactive | – | – | – | – | – | – |
| N[C@@H](Cc1ccc(Oc2cc(I)c(O)c(I)c2)c(I)c1)C(=O)O | inactive | inactive | inactive | – | inactive | inactive | inactive | inactive | inactive | inactive | inactive | inactive | – | – | inactive | inactive | inactive | – | – | – |
| O=C(Cl)C(Cl)Cl | inactive | inactive | inactive | – | inactive | inactive | inactive | inactive | inactive | inactive | inactive | inactive | inactive | inactive | inactive | inactive | – | inactive | – | – |
| CS(=O)(=O)c1ccc(C(=O)C2C(=O)CCCC2=O)c(Cl)c1COCC(F)(F)F | inactive | inactive | inactive | – | inactive | inactive | – | inactive | inactive | inactive | inactive | inactive | inactive | inactive | inactive | inactive | – | inactive | – | – |
| O=C(O)CBr | inactive | inactive | inactive | – | inactive | inactive | inactive | inactive | inactive | inactive | inactive | inactive | inactive | inactive | inactive | inactive | – | inactive | – | – |
| C[C@@H](N)[C@@H](O)c1ccccc1 | inactive | inactive | inactive | – | inactive | inactive | – | inactive | inactive | – | inactive | inactive | – | – | inactive | inactive | – | – | – | – |
| ClC(Cl)(Cl)Cl | inactive | inactive | inactive | – | inactive | inactive | – | inactive | inactive | – | inactive | inactive | inactive | inactive | inactive | – | – | inactive | inactive | inactive |
| O=P(O)(O)c1ccccc1 | inactive | inactive | inactive | – | inactive | inactive | – | inactive | inactive | – | inactive | inactive | inactive | inactive | inactive | inactive | – | – | – | – |
| CC(=NC#N)N(C)Cc1ccc(Cl)nc1 | inactive | inactive | inactive | – | inactive | inactive | – | inactive | inactive | – | inactive | inactive | inactive | inactive | – | inactive | – | inactive | inactive | – |
| C=C(C)[C@H]1CN[C@H](C(=O)O)[C@H]1CC(=O)O | inactive | inactive | inactive | – | inactive | inactive | inactive | inactive | inactive | inactive | inactive | inactive | inactive | inactive | inactive | inactive | – | inactive | inactive | – |
| O=C(NC(O)C(Cl)(Cl)Cl)NC(O)C(Cl)(Cl)Cl (stereo not drawn) | inactive | inactive | inactive | – | inactive | inactive | inactive | inactive | – | – | inactive | inactive | inactive | inactive | inactive | inactive | – | inactive | – | – |
| COP(=O)(OC)O/C(C)=C/C(=O)N(C)C | inactive | inactive | inactive | inactive | – | inactive | – | inactive | inactive | – | – | inactive | inactive | inactive | inactive | inactive | – | – | – | – |
| CC[C@@H](CO)NC(=O)[C@@H]1C=C2c3cccc4[nH]cc(c34)C[C@H]2N(C)C1 | inactive | inactive | inactive | – | inactive | inactive | – | inactive | inactive | inactive | inactive | inactive | – | – | inactive | inactive | – | inactive | – | – |
| CCCCS(=O)(=O)Cl | inactive | inactive | inactive | inactive | inactive | inactive | – | inactive | inactive | inactive | inactive | inactive | inactive | inactive | – | – | inactive | inactive | – | inactive |
| O=C(Cl)/C=C/C(=O)Cl | inactive | inactive | inactive | – | inactive | inactive | – | inactive | inactive | inactive | inactive | – | inactive | – | 22 µM (active) | inactive | – | inactive | – | inactive |
| CON(C)C(=O)Nc1ccc(Br)c(Cl)c1 | inactive | 30.6 µM (active) | inactive | inactive | – | inactive | – | inactive | – | – | inactive | inactive | inactive | – | inactive | – | – | – | – | – |
| CN=CNc1ccc(C)cc1C | inactive | – | inactive | inactive | inactive | inactive | inactive | inactive | inactive | – | inactive | – | inactive | inactive | – | – | – | inactive | inactive | – |
| COc1ccccc1OC | inactive | – | inactive | inactive | – | inactive | – | inactive | inactive | inactive | inactive | inactive | inactive | – | – | inactive | – | inactive | inactive | – |
| BrCC1CO1 (stereo not drawn) | inactive | – | inactive | inactive | inactive | inactive | – | inactive | inactive | inactive | – | inactive | inactive | inactive | inactive | – | inactive | inactive | – | – |
| c1ccc2c(c1)CCNC2 | inactive | – | inactive | – | inactive | inactive | – | inactive | inactive | inactive | inactive | inactive | inactive | inactive | inactive | – | – | inactive | inactive | – |
